Results filed as inconclusive are left out. Unmarked numbers belong to inactive results. The source made the active and inactive calls. The call rests on the fitted dose curve; in most records, active means well fitted inhibition curve with a large enough effect; inconclusive means small, poorly fitted or top-dose-only effect; inactive means no such curve, though single readings can be large or run the other way.

A short description of the assay: qHTS screen for inhibitors of ELG1-dependent DNA repair in human embryonic kidney (HEK293T) cells expressing luciferase-tagged ELG1: MMS Viability Assay for probe SAR. The conditions noted are these: HEK293T ELG1-luc + MMS viability, CellTiter-Glo, 16 h; series mostly up to 46.1 µM; activity change, negative = lower viability: at the top concentration. An excerpt: Cancer cells divide rapidly compared to normal cells in the body. During cell division, cancer cells need to duplicate their genome by DNA replication. The failure of genome duplication leads to cancer cells' death. Therefore, inhibitors of DNA replication could specifically kill cancer cells. Based on this concept, many chemotherapeutic agents were developed and have been used to treat cancer patients. However, there are a limited number of agents available in the clinical setting, and some of those that do exist have low efficacy and severe side effects. Therefore, if we can find the compounds that effectively block DNA replication either by directly damaging DNA or by inhibiting other cellular mechanisms, the options for cancer treatment will be broadened. With this in mind, we developed a quantitative high-throughput ELG1-luciferase reporter gene assay. Small molecules that specifically block ELG1 function in response to DNA damage can be identified by monitoring the suppression of luciferase activity. Since ELG1 defines a pathway for repairing DNA damage, agents blocking ELG1 function can be used to sensitize cancer cells to chemotherapeutic agents whose mechanism of action involves the induction of DNA damage. Cytotoxicity of the active compounds in the ELG1 qHTS assay with MMS stimulation (AID 493125) was assessed using the CellTiter-Glo Luminescent Cell Viability Assay kit (Promega, USA). CellTiter-Glo measures the intracellular ATP present in metabolically active cells using Ultra-Glo as the luciferase to detect ATP levels. In brief, the luciferase in the buffer catalyzes the oxidation of luciferin to oxyluciferin and light which is dependent on ATP. […] DMSO and wells with media alone were used as positive and negative controls, respectively. Inactivity to this assay is the desirable outcome. NIH Molecular Libraries Probe Production Network [MLPCN] NIH Chemical Genomics Center [NCGC] MLPCN Grant: R03 MH092164 Assay Provider: Kyungjae Myung, NHGRI, NIH
ELG1-luc HEK293T cells will be seeded in 1536-well plates at a density of 2,000 cells/well. Approximately 5 hours after plating, compounds will be added to the plate by pin tool transfer and MMS will be added by FRD dispenser (final concentration of MMS = 10 µM). 16 hours following the addition of the compounds, cell viability will be measured using CellTiter Glo.
Background: Quantitative high-throughput screening tests each substance at several concentrations.
`Cc1cc(-c2nc(Nc3ccc(F)c(F)c3)c3ccccc3n2)cc(C)n1`: the “activity change, negative = lower viability” value is -8.79%.
As for `O=c1cc(-c2nc(Nc3ccc(F)c(F)c3)c3ccccc3n2)cc[nH]1`, the “activity change, negative = lower viability” value was 9.88%.
As for `Fc1cccc(-c2ccc(Nc3nc(-c4ccncc4)nc4ccccc34)cc2F)c1`, the “activity change, negative = lower viability” value was -21.1%.
On to `Fc1cc(Nc2nc(-c3ccncc3)nc3ccccc23)ccc1-c1ccnc(C(F)(F)F)c1`, for which the “activity change, negative = lower viability” value was -11.2%.
The same measure, in the same setting: the same measure for `Fc1cc(Nc2nc(-c3ccncc3)nc3ccccc23)ccc1-c1cncnc1`: 13.8%; for `COc1nccc(-c2nc(Nc3ccc(F)c(F)c3)c3ccccc3n2)c1Cl`: -4.2%.
Still for that read-out and setting: the same measure for `Cc1cnccc1-c1nc(Nc2ccc(F)c(F)c2)c2ccccc2n1`: -5.06%; for `CSc1ccccc1-c1ccc(Nc2nc(-c3ccncc3)nc3ccccc23)cc1F`: -35.6%.
As to `Fc1cc(Nc2nc(-c3ccncc3)nc3ccccc23)ccc1-c1cccc(C(F)(F)F)c1`, the Potency is 20.9 µM (active).
The same measure, in the same setting: the same measure for `COc1cnccc1-c1nc(Nc2ccc(F)c(F)c2)c2ccccc2n1`: 16.6 µM (active).
As to `COc1cc(-c2nc(Nc3ccc(F)c(F)c3)c3ccccc3n2)cc(OC)n1`, the “activity change, negative = lower viability” value was -75.3%.
The same measure, in the same setting: the figure for `Fc1cc(Nc2nc(-c3ccncc3)nc3ccccc23)ccc1-c1ccc(F)c(F)c1F` is 3.54%; for `COC(=O)c1ccc(Nc2nc(-c3ccncc3)nc3ccccc23)cc1OC` it is 3.72%.
Regarding `COc1cc(-c2nc(Nc3ccc(F)c(F)c3)c3ccccc3n2)c(F)cn1`, the Potency was 23.5 µM (active).
On to `COc1ccc(-c2nc(Nc3ccc(F)c(F)c3)c3ccccc3n2)cc1`, for which the “activity change, negative = lower viability” value is -27.9%.
The same measure, in the same setting: the figure for `Fc1ccc(Nc2nc(-c3ccnc(N4CCCCC4)c3)nc3ccccc23)cc1F` is 3.34%; for `COc1cc(Nc2nc(-c3ccncc3)nc3ccccc23)ccc1NS(C)(=O)=O` it is -4.62%.
For `Fc1ccc(-c2ccc(Nc3nc(-c4ccncc4)nc4ccccc34)cc2F)c(F)c1`, the Potency is 7.43 µM (active).
Consider `COc1ccc(-c2ccc(Nc3nc(-c4ccncc4)nc4ccccc34)cc2F)cc1F`, for which the “activity change, negative = lower viability” value was -27.8%.
Still for that read-out and setting: the same measure for `Fc1cc(Nc2nc(-c3ccncc3)nc3ccccc23)ccc1OCC(F)(F)F`: -9.42%.
`COc1ccc(-n2c(C)c(C(C)=O)c3ccccc32)cc1`: the Potency entry was “inactive”.
On to `Fc1ccc(Nc2cc(-c3ccccc3)nc(-c3ccncc3)n2)cc1F`, for which the “activity change, negative = lower viability” value is -28.5%.
On the same count and under the same terms, the figure for `Cc1nc2ccc(Nc3nc(-c4ccncc4)nc4ccccc34)cc2s1` is -3.61%; for `Cc1cc(-c2nc(Nc3ccc(F)c(F)c3)c3ccccc3n2)ccn1` it is 5.15%.
Still for that read-out and setting: the figure for `Nc1cc(-c2nc(Nc3ccc(F)c(F)c3)c3ccccc3n2)ccn1` is 11.4%; for `Fc1cc(Nc2nc(-c3ccncc3)nc3ccccc23)ccc1-c1ccncc1` it is 2.69%.
Same read-out and setting: the figure for `Oc1ccc(Nc2nc(-c3ccncc3)nc3ccccc23)cc1F` is -27.3%; for `Fc1cccc(Nc2nc(-c3ccncc3)nc3ccccc23)c1` it is -25.8%.
Consider `Fc1cc(Nc2nc(-c3ccncc3)nc3ccccc23)ccc1-c1cccc(OC(F)(F)F)c1`, for which the Potency is 18.7 µM (active).
Same read-out and setting: the figure for `Fc1ccc(Nc2nc(-c3ccnc(C(F)(F)F)c3)nc3ccccc23)cc1F` is 20.9 µM (active); for `Fc1cc(Nc2nc(-c3ccncc3)nc3ccccc23)ccc1-n1cncn1` it is “inactive”.
With `Fc1cc(Nc2nc(-c3ccncc3)nc3ccccc23)ccc1-c1cccc(OC(F)F)c1`, the “activity change, negative = lower viability” value is -22.4%.
As to `Fc1ccc(-c2ccc(Nc3nc(-c4ccncc4)nc4ccccc34)cc2F)c(Cl)c1`, the Potency is 18.7 µM (active).
Consider `Fc1cc(Nc2nc(-c3ccncc3)nc3ccccc23)ccc1-c1ccc2[nH]ncc2c1`, for which the “activity change, negative = lower viability” value was -12.3%.
The same measure, in the same setting: the figure for `COc1ccc(-n2c(C)c(C(C)=O)c3cc(O)ccc32)cc1` is 12.3%; for `COc1cc(Nc2nc(-c3ccncc3)nc3ccccc23)ccc1N1CCN(C)CC1` it is 4.02%.
`CN1CCN(c2ccc(Nc3nc(-c4ccncc4)nc4ccccc34)cc2F)CC1`: the “activity change, negative = lower viability” value is -7.11%.
Turning to `Fc1ccc(Nc2nc(-c3ccncc3)nc3ccccc23)cc1F`, the “activity change, negative = lower viability” value is -6.97%.
Still for that read-out and setting: the same measure for `CCOC(=O)c1ccc2c(c1)c(C(C)=O)c(C)n2-c1ccc(OC)cc1`: 1.14%; for `COc1ccc(Nc2nc(-c3ccncc3)nc3ccccc23)cc1F`: 6.58%.

Values taken from PubChem BioAssay AID686922 (National Center for Advancing Translational Sciences (NCATS), 2013).
